Measured values as given in PubChem BioAssay AID624291 (National Center for Advancing Translational Sciences (NCATS), 2012).
The campaign covered roughly 350,000 compounds. About 220 (0.063%) were called active. Another 4% or so got no clear call; they are omitted. The sample holds actives, similar compounds and a random draw of the others, so the mix is not that of the screen. The call rests on the fitted dose curve; in most records, active means well fitted activation curve with a large enough effect; inconclusive means small, poorly fitted or top-dose-only effect; inactive means no such curve, though single readings can be large or run the other way.

Test: qHTS for Activators of Integrin-Mediated Alleviation for Muscular Dystrophy; further: nearly all actives have a fitted effect of over 60% in size
Details: alpha7betagal myoblasts, beta-gal FDG fluorescence, 48 h; series mostly up to 38.3 µM
In short: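 alpha7betagal+/- myoblasts (passage 13, 250/well) treated 48 h at 37C with compounds at 1:260 dilution of DMSO stock. Lysed, then beta-galactosidase activity read as FDG fluorescence (ex 480/em 540) after 30 min, with pre-read for autofluorescence.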

Potency, inactive:
CC(=O)Nc1ccc2nc(NC(=O)CS(=O)(=O)c3ccc(F)cc3)sc2c1, O=C1[C@H]2[C@@H](c3ccc(C(F)(F)F)cc3)N[C@]3(CCCN(Cc4ccc(Cl)cc4)C3=O)[C@H]2C(=O)N1Cc1ccccc1, CCOC(=O)C(C(=O)c1ccccc1)C(c1ccccc1)c1nccc2ccccc12 (stereo not drawn), C[C@H](CO)N1C[C@H](C)[C@@H](CN(C)Cc2ccc3c(c2)OCO3)OCc2cnnn2CCCC1=O, Cc1cc(Cl)ccc1C(=O)C1CCCN(C(=O)c2ccc3c(c2)OCO3)C1 (stereo not drawn), CCCCCCn1c(=O)n2n(c1=O)C[C@]1(OC(=O)NCc3ccc(OC)c(OC)c3)CN(S(=O)(=O)c3ccc(C)cc3)C[C@]1(O)C2, C[C@H]1CN([C@@H](C)CO)S(=O)(=O)c2ccc(-c3cccc(F)c3)cc2O[C@@H]1CN(C)C, Cc1ccc(S(=O)(=O)N2C[C@@H](C)[C@]3(C2)[C@H](O)[C@H](OC(=O)NCc2ccccc2)C[C@H]2C(=O)N(c4ccccc4)C(=O)[C@H]23)cc1, Cc1cc2cc3n(c2nn1)N=C(Cl)CC3, Cn1ncc([N+](=O)[O-])c1C(=O)Nc1cc(Cl)ccc1Cl, CC(C)c1cc(C(=O)NC2CCCCCC2)c2ccccc2n1, COc1ccccc1-c1n[nH]nc1C1=CC(=O)CC(C)(C)C1, C[C@H]1CN([C@@H](C)CO)C(=O)c2cc(C3=CCCCC3)cnc2O[C@@H]1CN(C)C(=O)Cc1ccccc1, O[C@H]1C[C@H](c2ccc(Cl)cc2)N(Cc2cccs2)C[C@@H]1n1cc(C2CC2)nn1, C[C@@H]1CN([C@@H](C)CO)C(=O)CCCn2nncc2CO[C@H]1CN(C)C(=O)Nc1ccc(C(F)(F)F)cc1, C[C@@H]1CN([C@@H](C)CO)C(=O)CCCn2cc(nn2)CO[C@H]1CN(C)S(=O)(=O)c1ccc(-n2cccn2)cc1, C[C@@H]1CN([C@H](C)CO)S(=O)(=O)c2ccc(C#C[C@@H](C)O)cc2O[C@@H]1CN(C)Cc1ccc(-c2ccccc2)cc1, CNC(=O)c1ccc(CN(C)C(=O)c2cc(C3CC3)nc3c2cnn3C(C)C)cc1, CN(c1ccccc1)S(=O)(=O)c1ccc(C(=O)NCc2cccnc2)cc1, CSc1ncccc1C(=O)N1CCCC(Nc2ccc(F)c(F)c2)C1 (stereo not drawn), Cc1ccc(NC(=O)c2ccco2)cc1, CCOC(=O)c1cc(-c2sc(NC(=O)c3ccccc3)nc2C)n(Cc2ccccc2)n1, C[C@@H]1CN([C@H](C)CO)C(=O)c2cc(-c3ccc(F)cc3)cnc2O[C@H]1CN(C)C(=O)c1ccc(F)cc1
